Results filed as inconclusive are left out. Unmarked numbers belong to inactive results. Calls come from the whole dose curve; as a rule, active = well fitted cell-killing curve with a large enough effect; inconclusive = small, poorly fitted or top-dose-only effect, or effect the other way; inactive = flat fitted curve, though single readings scatter.
system: CASKI; assay: Primary qHTS to identify gynecologic anti-cancer compounds using libraries of approved drugs and bioactive compounds (AID 1345084); details: Gynecologic cancer cell panel viability, ATPlite luminescence, 48 h; series mostly up to 57.5 µM; activity change, negative = cytotoxicity: at the top concentration; note: nearly all actives have a fitted effect of over 55% in size
Procedure, shortened: (§1)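 Cells, 1,000 per well, plated 16 h, then exposed 48 h at 37 C to compounds. Viability by ATPlite luminescence after 15 min at room temperature.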
% is set by controls: 0 for no effect and ±100 for the full control effect.

| Compound | activity change, negative = cytotoxicity [%] |
| --- | --- |
| O=C(Nc1ccccc1)N1CCN(c2nc(-c3ccccc3)ns2)CC1 | 0.299 |
| Cc1cc(N2CCOCC2)ccc1Nc1nc(NC2CCCCC2)c2[nH]cnc2n1 | 4.94 |
| O=C(O)CCc1nccc2c1[nH]c1ccccc12 | 14.1 |
| O=c1[nH]c2ccc(C#CCN3CCC(Cc4ccccc4)CC3)cc2[nH]1 | 0.0168 |
| COC1=CC(=O)O/C1=C(/OC)[C@@H]1O[C@H]1c1ccccc1 | -16.1 |
| O=C(Nc1ccc(-c2ccnc(Nc3ccc(N4CCOCC4)cc3)n2)cc1)C1CCCN1 (stereo unspecified) | 3.68 |
| CCCCC1CCN(CCCN2C(=O)CCc3ccccc32)CC1 | -31.5 |
| O=C(NCc1cccs1)c1cc2nc(-c3ccco3)cc(C(F)(F)Cl)n2n1 | 12.4 |

system: Es-2; assay: as above; details: Gynecologic cancer cell panel viability, ATPlite luminescence, 48 h; series mostly up to 57.5 µM; activity change, negative = cytotoxicity: at the top concentration
Procedure, shortened: as §1

| Compound | activity change, negative = cytotoxicity [%] |
| --- | --- |
| COc1cc(OC)c2c(=O)[nH]c(-c3cc(C)c(OCCO)c(C)c3)nc2c1 | -11.5 |
| COc1ccc(C2=NC(c3ccc(Cl)cc3)C(c3ccc(Cl)cc3)N2C(=O)N2CCNC(=O)C2)c(OC(C)C)c1 (stereo unspecified) | 4.19 |
| CCn1c(=O)c(-c2ccc(-c3cncs3)cc2Cl)cc2cnc(Nc3ccc(N4CCN(C)CC4)cc3)nc21 | 0.518 |
| COC(=O)c1ccc2c(c1)[nH]c1ncnc(NCCCN3CCCCC3)c12 | -8.32 |
| CN1CCN(c2ccc(Nc3cc(-c4cccc(-n5ccc6cc(C7CC7)cc(F)c6c5=O)c4CO)cn(C)c3=O)nc2)CC1 | 1.78 |
| O=c1nc(-c2ccccn2)sc2ccccc12 | -17.1 |
| CNc1nc(Nc2ccc(C(=O)N3CCOCC3)cc2OC)nc2[nH]cc(Cl)c12 | -8 |
| Cn1cc(-c2ccc3c(c2)CCN3C(=O)Cc2cccc(C(F)(F)F)c2)c2c(N)ncnc21 | -5.23 |
